From PubChem BioAssay (Tox21) come the findings set out here.

Assay [1] in a line: qHTS assay to identify small molecule agonists of the progesterone receptor (PR) signaling pathway - cell viability counter screen (AID 1346799; calls by dose curve; further: nearly all actives have a fitted effect of over 45% in size; further: potency means the concentration at half of the fitted maximal effect). The method, boiled down:
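Counter screen in the PR-UAS-bla HEK293T wells (2% charcoal-stripped FBS, 16 h compound exposure at 37 C) after the bla read. CellTiter-Glo added, 30 min at room temperature, luminescence read as cell viability.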
Background: In qHTS, concentration-response curves come from the screen itself.

Assay [2] can be described thus: qHTS assay to identify small molecule agonists of the TGF-beta/Smad signaling pathway - cell viability counter screen (AID 1346829). Further: nearly all actives have a fitted effect of over 45% in size. Further: potency means the concentration at half of the fitted maximal effect. In a few lines: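 Tox21 qHTS format: SBE-bla HEK 293T cells treated with DMSO-dissolved compounds for 5 hr; CellTiter-Glo luminescence after 30 min at room temperature.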
The nature of assay [3]: qHTS assay to identify small molecule agonists of the TGF-beta/Smad signaling pathway (AID 1346859; active means well fitted activation curve with a large enough effect in the signal ratio in the repeat runs, not every such curve was filed as active; the % refers to the signal ratio; further: series mostly up to about 77 µM). The method, boiled down: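 SBE-bla HEK293T cells plated overnight, then compound exposure for 5 h at 37 C. Beta-lactamase reporter read with LiveBLAzer B/G FRET substrate after 2 h at room temperature, fluorescence at 405 nm excitation, 460/530 nm emission.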
Assay [4] concerns the target Thyrotropin-releasing hormone receptor (Homo sapiens) (UniProt P34981). Nature of the assay: qHTS assay to identify small molecule antagonists of the thyrotropin-releasing hormone receptor (TRHR) signaling pathway (AID 1346877; active means well fitted inhibition curve with a large enough effect in the repeat runs, not every such curve was filed as active; further: potency means the concentration at half of the fitted maximal effect). The method, boiled down:
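Kinetic fluorescence (3 min, 1 s resolution) following stimulation with TRH at 1 nM final; HEK293 cells bearing human TRHR; 5 min compound preincubation at RT; concentration-response over 15 points, triplicates.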

Assay [5] has the same target. Nature of the assay: qHTS assay to identify small molecule agonists of the thyrotropin-releasing hormone receptor (TRHR) signaling pathway (AID 1346891; calls by dose curve; further: potency means the concentration at half of the fitted maximal effect; on activation: series mostly up to about 58 µM). The method, boiled down: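 HEK293 cells expressing TRHR plated 18 h at 37 C/5% CO2, calcium dye-loaded 2 h at 37 C, then compound added (agonist mode); kinetic calcium fluorescence read 3 min at 1 s intervals; 15 concentrations in triplicate.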

A short description of assay [6]: Human pregnane X receptor (PXR) small molecule agonists, qHTS cell viability counter screen (AID 1346977). Further: nearly all actives have a fitted effect of over 50% in size. Further: potency means the concentration at half of the fitted maximal effect. The method, boiled down: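 PXR-Luc HepG2 cells (2,000/well, 5% charcoal-stripped FBS) preincubated 5 hr, then exposed to compounds 24 hr at 37 C. Viability read in the same wells by CellTiter-Fluor fluorescence, reagent added at 23 hr, 1 hr incubation.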
In assay [7] the target is Progesterone receptor (Homo sapiens) (UniProt P06401). The experiment in a line: qHTS assay to identify small molecule antagonists of the progesterone receptor (PR) signaling pathway (AID 1346795; active means well fitted inhibition curve with a large enough effect in the signal ratio in the repeat runs, not every such curve was filed as active; the % refers to the signal ratio; further: potency means the concentration at half of the fitted maximal effect). In a few lines: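 PR-UAS-bla HEK293T cells with beta-lactamase reporter under UAS control, in 2% charcoal-stripped FBS, treated with compounds plus 1 nM promegestone (R5020, final) for 16 hr at 37C. Read-out: FRET beta-lactamase substrate fluorescence after 2 hr at room temperature.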
Sequence of Progesterone receptor (Homo sapiens) (P06401 whole entry, looked up): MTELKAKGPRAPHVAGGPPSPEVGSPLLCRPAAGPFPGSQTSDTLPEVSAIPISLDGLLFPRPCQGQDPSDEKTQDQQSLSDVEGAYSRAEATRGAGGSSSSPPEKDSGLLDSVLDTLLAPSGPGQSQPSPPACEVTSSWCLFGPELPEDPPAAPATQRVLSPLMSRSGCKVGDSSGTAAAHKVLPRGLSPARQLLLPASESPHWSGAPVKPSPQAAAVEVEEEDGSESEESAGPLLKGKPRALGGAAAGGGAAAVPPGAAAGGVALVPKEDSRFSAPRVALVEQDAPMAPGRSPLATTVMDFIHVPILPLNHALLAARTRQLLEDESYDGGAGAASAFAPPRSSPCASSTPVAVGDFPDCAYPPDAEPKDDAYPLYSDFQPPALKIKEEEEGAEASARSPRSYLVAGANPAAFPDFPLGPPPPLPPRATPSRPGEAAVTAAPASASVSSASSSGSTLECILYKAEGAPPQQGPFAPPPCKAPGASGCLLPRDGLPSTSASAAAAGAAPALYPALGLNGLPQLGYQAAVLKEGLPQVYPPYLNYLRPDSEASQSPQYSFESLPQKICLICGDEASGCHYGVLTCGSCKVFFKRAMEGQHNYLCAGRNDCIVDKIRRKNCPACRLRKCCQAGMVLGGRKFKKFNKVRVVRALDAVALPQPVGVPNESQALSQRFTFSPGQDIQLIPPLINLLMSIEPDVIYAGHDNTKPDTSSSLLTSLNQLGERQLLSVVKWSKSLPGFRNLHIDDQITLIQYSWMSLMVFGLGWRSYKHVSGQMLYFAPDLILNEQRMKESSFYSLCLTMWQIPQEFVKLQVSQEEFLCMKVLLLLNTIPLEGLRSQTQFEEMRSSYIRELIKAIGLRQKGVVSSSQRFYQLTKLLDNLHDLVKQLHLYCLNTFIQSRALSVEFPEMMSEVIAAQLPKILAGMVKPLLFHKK

The nature of assay [8]: qHTS assay to identify small molecule antagonists of the TGF-beta/Smad signaling pathway - cell viability counter screen (AID 1346824). Further: nearly all actives have a fitted effect of over 50% in size. Further: potency means the concentration at half of the fitted maximal effect. The method, boiled down: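 SBE-bla HEK 293T cells were plated overnight at 37 C, then given compounds in DMSO plus TGF-beta1 (added as 0.25 ng/mL solution) for 5 hr. After the bla read, CellTiter-Glo was added to the same wells and luminescence read after 30 min at room temperature.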

A short description of assay [9]: qHTS assay to identify small molecule antagonists of the progesterone receptor (PR) signaling pathway - cell viability counter screen (AID 1346798). Further: nearly all actives have a fitted effect of over 50% in size. Further: potency means the concentration at half of the fitted maximal effect. In a few lines: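 PR-UAS-bla HEK293T cells, 3,000/well in 2% charcoal-stripped FBS medium, dosed with compounds plus R5020 agonist and incubated 16 h at 37C. Viability then measured in the same wells by CellTiter-Glo luminescence after 30 min at RT.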

SMILES strings stand for the structures. Where “and” joins values, the source holds several entries; their conditions need not be identical. Equal values may be shown once. Results filed as inconclusive are left out. More than one record can exist for a structure, and the calls need not agree. Calls of active or inactive are those of the source. Unless noted, the call rests on the fitted dose curve; in most records, active means well fitted curve in the direction sought with a large enough effect in the repeat runs; inconclusive means weak or mixed curves; inactive means no such curve, though single readings can be large; an effect the other way counts as inactive or inconclusive.

Sequence of Thyrotropin-releasing hormone receptor (Homo sapiens) (P34981 whole entry, looked up): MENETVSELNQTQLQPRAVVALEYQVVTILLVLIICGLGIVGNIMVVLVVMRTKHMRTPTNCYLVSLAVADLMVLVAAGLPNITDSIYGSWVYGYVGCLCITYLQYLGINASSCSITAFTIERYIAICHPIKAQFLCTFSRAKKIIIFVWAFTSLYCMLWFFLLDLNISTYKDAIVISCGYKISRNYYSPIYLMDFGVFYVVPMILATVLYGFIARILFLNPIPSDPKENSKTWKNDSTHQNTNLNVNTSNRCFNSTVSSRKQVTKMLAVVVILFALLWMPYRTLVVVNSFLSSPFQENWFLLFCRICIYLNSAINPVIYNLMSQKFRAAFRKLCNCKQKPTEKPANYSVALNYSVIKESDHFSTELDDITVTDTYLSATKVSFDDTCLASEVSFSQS

Take `OCCOCCN1CCN(C(c2ccccc2)c2ccc(Cl)cc2)CC1` (centres undefined): the Potency was 33.9 µM (active) in assay [1] and 24 µM (active) in assay [6]. The Potency entry in assay [2], in [4] and in [5] was “inactive” throughout. Further, the call in assay [3] was inactive.

With `[Cl][In]([Cl])[Cl]`, the Potency entry in assay [7], in assay [8], in assay [2], in assay [4], in assay [5] and in [6] was “inactive” each time. For the same compound, the call in assay [3] was inactive.

Regarding `CCN(CC)C(=O)Nc1ccc(OCC(O)CNC(C)(C)C)c(C(C)=O)c1` (centres undefined), the Potency result in assay [9], in [1], in assay [8], in assay [2], in [4] and in [5] was “inactive” throughout. The Potency entry in assay [6] was “inactive”. The outcome in assay [3] was inactive.

On to `C#CC(C)(CC)OC(=O)c1ccccc1C(=O)O` (centres undefined), for which the Potency entry in assay [1], in assay [8], in assay [2] and in [6] was “inactive” throughout.

With `c1ccc2c(c1)CCCC2C1=NCCN1` (centres undefined), the Potency result in assay [9], in assay [1], in [8], in assay [2], in assay [4] and in [5] was “inactive” each time. In addition, the Potency entry in [6] is “inactive”. Further, the compound was classed as inactive in assay [3].

For the compound `CC(=O)O[C@]1(C(C)=O)CC[C@H]2[C@@H]3C[C@H](C)C4=CC(=O)CC[C@]4(C)[C@H]3CC[C@@]21C`, the Potency result in [7], in assay [8], in assay [2] and in assay [6] was “inactive” each time.

In the case of `CC(C)CCCCCCc1ccc(O)cc1`, the Potency in [9] is 6.22 µM (active); in assay [1], 4.94 µM (active) and inactive; in assay [6], 50.1 µM (active). Also, the Potency entry in assay [2], in [4] and in assay [5] was “inactive” in each case. In addition, the call in assay [3] was inactive.

As for `Cc1cc(Cc2cc(C)cc(C(C)(C)C)c2O)c(O)c(C(C)(C)C)c1`, the Potency in assay [9] was 43.5 µM (active) and 48.6 µM (active); in [1] it was 27.4 µM (active); in assay [8], 49.2 µM (active) and 54.9 µM (active); in assay [2], 43.9 µM (active) and 54.9 µM (active); in assay [6], 39.8 µM (active) and 61.1 µM (active). Further, the Potency entry in [4] and in [5] was “inactive” each time.

For `O=C(O[C@@H]1Cc2c(O)cc(O)cc2O[C@@H]1c1cc(O)c(O)c(O)c1)c1cc(O)c(O)c(O)c1`, the Potency result in assay [9], in assay [1], in assay [8], in [2], in assay [4] and in [5] was “inactive” throughout. In [3], the outcome was inactive. Besides, in assay [6], the Potency is 35.5 µM (active).

In the case of `O=c1n(CC2CO2)c(=O)n(CC2CO2)c(=O)n1CC1CO1` (centres undefined), the Potency result in assay [9], in assay [8], in assay [2], in assay [4] and in assay [5] was “inactive” each time. Further, the outcome in [3] was inactive. In addition, in assay [6], the Potency is 50.1 µM (active) and 54.5 µM (active).

Consider `O=Nc1ccc(Nc2ccccc2)cc1`, for which the Potency in assay [7] was 54.5 µM (active). In addition, the Potency result in [8], in assay [2], in [4] and in assay [5] was “inactive” each time. Besides, the compound was classed as inactive in [3].

With `Nc1ccc2cc3ccccc3cc2c1`, the Potency result in assay [9], in assay [1], in assay [8] and in assay [2] was “inactive” in each case.

As for `C=C(C)C1CC=C(C)C(OC(C)=O)C1` (centres undefined), the Potency entry in [9], in [1], in [8], in assay [2] and in [6] was “inactive” throughout.

Regarding `CCn1c2ccccc2c2cc(N)ccc21`, the Potency result in assay [9], in assay [1], in [2], in assay [4], in [5] and in assay [6] was “inactive” each time.

As to `CCCCCCCCCCCCc1ccccc1O`, the Potency was 38.6 µM (active) in assay [9]; 53.8 µM (active) and 30.6 µM (active) in assay [1]; 54.2 µM (active) and 54.9 µM (active) in [8]; 49 µM (active) in assay [2]; 47.9 µM (active) and 30.6 µM (active) in assay [6]. Further, the compound was classed as inactive in assay [3]. Besides, the Potency entry in assay [4] and in assay [5] was “inactive” in each case.

In the case of `COc1ccc(CCN(C)CCCC(C#N)(c2ccc(OC)c(OC)c2)C(C)C)cc1OC` (centres undefined), the Potency entry in assay [9], in [1], in assay [2], in [4] and in assay [5] was “inactive” throughout.

As for `CC(C)(c1ccccc1)c1ccc(Nc2ccc(C(C)(C)c3ccccc3)cc2)cc1`, the Potency result in [8], in assay [2], in [4], in assay [5] and in [6] was “inactive” throughout. In addition, the compound was classed as inactive in assay [3].

Take `O=C1OC2(c3ccc(O)cc3Oc3cc(O)ccc32)c2ccccc21`: the Potency result in assay [9], in assay [1], in [8] and in [2] was “inactive” each time. Besides, the Potency in assay [4] is 536 nM (active) and 3.7 µM (active); in assay [5], 155 nM (active) and 1.69 µM (active).

`CN1C(=O)c2ccc([N+](=O)[O-])cc2C1=O`: the Potency entry in [9], in assay [1], in assay [8], in assay [2], in assay [4] and in [5] was “inactive” in each case. In addition, in assay [6], the Potency entry was “inactive”. For the same compound, in [3], the result was inactive.

Turning to `O=C(O)CCc1ccccc1`, the Potency entry in [9], in assay [1], in assay [8], in assay [2], in assay [4] and in [5] was “inactive” throughout. Also, in assay [6], the Potency result was “inactive”. Besides, in assay [3], the outcome was inactive.

As to `CCOc1ccc2c(c1)C(C)=CC(C)(C)N2`, the Potency entry in [9], in assay [1], in [8], in assay [2], in assay [4] and in assay [5] was “inactive” each time. The Potency entry in assay [6] was “inactive”.

In the case of `O=C(O)CP(=O)(O)O`, the Potency entry in assay [9], in assay [1], in [8], in assay [2] and in assay [6] was “inactive” in each case. Besides, the outcome in assay [3] was inactive.

Take `Nc1nc2ccccc2[nH]1`: the Potency result in assay [9], in assay [1], in assay [8], in assay [2], in assay [4] and in [5] was “inactive” throughout. In addition, the Potency result in assay [6] is “inactive”.

With `C=C(C)C(=O)O`, the Potency entry in [9], in assay [1], in [8], in assay [2], in [4] and in assay [5] was “inactive” in each case. Further, the Potency result in [6] was “inactive”. The compound was called inactive in assay [3].

As for `CC(=O)C1=C(C)[C@@H]2C[C@@]3(C1)[C@H](C)CC[C@H]3C2(C)C`, the Potency result in assay [9], in assay [1], in assay [8], in assay [2], in [4] and in [5] was “inactive” throughout. Besides, the Potency result in assay [6] was “inactive”. Besides, in [3], the result was inactive.

Regarding `CCCCCCCCCCCCCC[P+](CCCC)(CCCC)CCCC`, the Potency in assay [9] is 30.5 µM (active) and 54.5 µM (active); in assay [1], 30.5 µM (active); in [8], 10.9 µM (active) and 27.5 µM (active); in assay [2] it was 54.9 µM (active); in assay [6], 6.31 µM (active) and 13.7 µM (active). For the same compound, the Potency result in [4] and in assay [5] was “inactive” each time.

Turning to `CC(C(O)c1ccc(O)cc1)N1CCC(Cc2ccccc2)CC1` (centres undefined), the Potency result in assay [9], in assay [2], in assay [4], in assay [5] and in assay [6] was “inactive” throughout. Also, the outcome in assay [3] was inactive.

With `CCN(CC)CCOc1ccc(/C(=C(\Cl)c2ccccc2)c2ccccc2)cc1`, in assay [3], the call was inactive. The Potency in assay [6] is 39.4 µM (active) and 26.6 µM (active).

`CC(C)(C)c1ccc(O)c(C(C)(C)C)c1`: the Potency result in assay [8], in [5] and in [6] was “inactive” in each case. Further, the call in assay [3] was inactive.

Take `CC[C@]1(O)C[C@@H]2CN(CCc3c([nH]c4ccccc34)[C@@](C(=O)OC)(c3cc4c(cc3OC)N(C)[C@H]3[C@@](O)(C(=O)OC)[C@H](OC(C)=O)[C@]5(CC)C=CCN6CC[C@]43[C@@H]65)C2)C1`: the Potency entry in assay [8], in assay [2], in assay [4] and in [5] was “inactive” throughout. Moreover, the compound was classed as inactive in [3]. In addition, the Potency in [6] was 15 µM (active) and 26.6 µM (active).
